# Assay results as given in ChEMBL document CHEMBL1157539, “Thousands of chemical starting points for antimalarial lead identification” (Nature, 2010).
# “And” between values parts separate entries of the source, which are not always exact repeats. Equal values may be shown once.
# What was measured:
# Assay type in all cases: functional
# Plasmodium falciparum [1] = test: GSK_TCMDC: Inhibition of Plasmodium falciparum 3D7 in whole red blood cells, using parasite LDH activity as an index of growth. Test compounds present at 2uM
# Plasmodium falciparum [2] = test: GSK_TCMDC: Inhibition of Plasmodium falciparum Dd2 in whole red blood cells, using parasite LDH activity as an index of growth. Test compounds present at 2uM
# HepG2 = test: GSK_TCMDC: Percent inhibition of human HepG2 cell line. Test compounds present at 10uM.
Compound,Inhibition (Plasmodium falciparum [1]),Inhibition (Plasmodium falciparum [2]),Inhibition (HepG2)
NCc1ccc(-c2ccccc2CN(C(=O)Nc2ccccc2)C2CCN(Cc3ccccc3)CC2)cc1.O=C(O)C(F)(F)F,100%,35%,36%
CC[C@H]1CN2CC[C@H]1C[C@@H]2[C@@H](OC(=O)c1ccc(Cl)cc1)c1ccnc2ccc(OC)cc12,89%,0%,0%
CC[C@H]1CN2CC[C@@H]1C[C@H]2[C@H](O)c1ccnc2ccc(Cl)cc12.Cl,100%,98%,0%
CC[C@H]1CN2CC[C@@H]1C[C@H]2[C@H](O)c1cc(-c2ccccc2)nc2ccc(O)cc12.Cl,99%,99%,14%
Br.CC[C@H]1CN2CCc3cc(OC)c(OC)cc3[C@@H]2C[C@@H]1C[C@H]1NCCc2c1cc(OC)c(O)c2I,100%,100%,54%
CN(C)c1cccc(CN2CC=C(c3c[nH]c4ccc(Cl)cc34)CC2)c1,93%,87%,40%
COc1ccc(F)cc1-c1csc(N(c2ccc(F)cc2)C2CCNCC2)n1.O=C(O)C(F)(F)F,94%,0%,15%
CC(C)CNCc1ccc(-c2ccc(CN(C(=O)Nc3ccccc3)C3CCN(Cc4ccccc4)CC3)cc2)cc1.O=C(O)C(F)(F)F,100%,61%,27%
Cc1c(C(=O)N[C@@H](C)c2ccccc2)c2cc(O)c(Br)cc2n1C1CCCCC1,98%,95%,4%
COc1ccc(CC(C)NCC(O)c2cccc(Br)c2)cc1 (stereo unspecified),99%,93%,10%
COc1cc(/C=C/C(=O)NC2CCC(CN3CCC(c4c[nH]c5ccccc45)CC3)CC2)ccc1O (stereo unspecified),98% and 99%,45% and 44%,11% and 19%
O=C(Cc1cc(=O)oc2cc(O)ccc12)NC1CCC(CN2CCC(c3c[nH]c4ccccc34)CC2)CC1 (stereo unspecified),96%,0%,5%
COCC(=O)N(Cc1ccccc1-c1ccc(CNCCc2ccccc2)cc1)C1CCN(Cc2ccccc2)CC1.O=C(O)C(F)(F)F,94%,86%,39%
CC(=O)N(Cc1cccc(-c2ccc(CNCCc3ccccc3)cc2)c1)C1CCN(Cc2ccccc2)CC1.O=C(O)C(F)(F)F,99%,50%,32%
COc1ccc(CC(C)NCC(O)c2cccc(C(F)(F)F)c2)cc1 (stereo unspecified),98%,94%,0%
COc1coc(C(=O)NC2CCN(CC3(c4ccc(Cl)cc4)CCC3)CC2)c1OC,96%,96%,2%
S=C(Nc1ccccc1Cl)NC1CCC(CN2CCC(c3c[nH]c4ccccc34)CC2)CC1 (stereo unspecified),90%,12%,31%
O=C(/C=C/c1ccc(O)cc1)NC1CCC(CN2CCC(c3c[nH]c4ccccc34)CC2)CC1 (stereo unspecified),99%,51%,21%
Oc1ccc(Cl)cc1CN1CCC(CCOC(c2ccccc2)c2ccccc2)CC1,98%,99%,14%
COc1cc(C=CC(=O)N2CCC(CN3CCC(c4c[nH]c5ccccc45)CC3)CC2)ccc1O,82%,25%,11%
COc1ccc2[nH]cc(C3=CCN(Cc4ccccc4)CC3)c2c1,90%,84%,51%
CCCCOC(C(=O)OCC1CCCN1C)(c1ccccc1)c1ccccc1 (stereo unspecified),100%,2%,3%
COc1ccc(C=CC(=O)NC2CCC(CN3CCC(c4c[nH]c5ccccc45)CC3)CC2)cc1 (stereo unspecified),100%,61% and 60%,13% and 30%
Cc1ccccc1CNCC(O)c1cccc(C(F)(F)F)c1 (stereo unspecified),99%,77%,5%
O=C(Nc1ccccc1Cl)NC1CCC(CN2CCC(c3c[nH]c4ccccc34)CC2)CC1 (stereo unspecified),100% and 98%,34% and 31%,32% and 37%
CCCCC1(NC(=O)[C@H](CC(C)C)Nc2ccc(C#N)c3ccccc23)CCCCC1.O=C(O)C(F)(F)F,96%,47%,37%
O=C(/C=C/c1ccc(Cl)c(Cl)c1)N1CCC(CN2CCC(c3c[nH]c4ccc(O)cc34)CC2)CC1,100%,100%,44%
